Measured values taken from PubChem BioAssay.
Values without a mark were called inactive.

Assay: A549 lung cancer cell viability effects, profiling panel, resazurin fluorescence, 24 h, PK04 Diversity Set (AID 1171); further: test concentration not given here
Conditions: higher = more signal, called active from +8 up or from −8 down

Which z-score does the source give for CCOC(=O)C[C@H]1[C@H](OC(=O)Cc2ccc3c(c2)OCO3)[C@@H](NC(=O)c2ccc3ccccc3n2)c2cc(OCCCO)ccc2N1C(=O)c1ccccc1 here?
The z-score was 0.231.

With COc1ccc([Si](C)(C)[C@@H]2[C@@H](CC(=O)N(CCO)Cc3ccccc3)O[C@]3(C(=O)N(Cc4cccc(N5CCCCC5=O)c4)c4ccccc43)[C@H]2C)cc1 as the molecule, how does the z-score read?
Its z-score is -1.6.

With C=C[C@@H](OC)[C@H](OC(=O)Nc1ccc(OC)cc1)c1ccc(O)c(F)c1 as the molecule, how does the z-score read?
The z-score was -0.0973.

With CCCCCC1=C2CNC(C)(C(=O)OC)C=C2C(C)C1=O (configuration not stated) as the molecule, how does the z-score read?
The z-score was -0.722.

For O=C1NC(=O)C2C1C=CC(C(O)c1ccco1)N2Nc1ccc(Cl)cc1Cl (configuration not stated), which z-score is on record?
The z-score was -2.08.

With CCC#CCN(Cc1ccccc1Br)[C@H](/C=C/C1CC1)[C@@H](O)Cc1ccccc1 as the molecule, how does the z-score read?
The z-score was 2.76.

For COc1ccc([Si](C)(C)[C@@H]2[C@@H](CC(=O)N3Cc4ccccc4C[C@H]3CO)O[C@]3(C(=O)N(Cc4ccc(N5C(=O)c6cccc7cccc5c67)cc4)c4ccccc43)[C@H]2C)cc1, which z-score is on record?
The z-score was -0.787.

For [N-]=[N+]=Nc1ccccc1C[C@@]1(C(=O)NCCN2CCOCC2)N=C(c2ccc(OCCCO)cc2)O[C@@H]1c1ccccc1N=[N+]=[N-], which z-score is on record?
Its z-score is -1.

Which z-score does the source give for CC1=C2[C@@H](CCc3ccccc3)OB(O)C[C@@H]2[C@@H]2C(=O)N(Cc3ccccc3)C(=O)[C@@H]2C1 here?
Its z-score is -0.17.

Which z-score does the source give for CC1CC/C=C\[C@H]2OC34C=CCN(Cc5ccccc5)C(=O)[C@H]3N(C(CO)C(C)C)C(=O)[C@@H]4C2C(=O)O1 (some centres not stated) here?
The z-score was 0.0401.

Which z-score does the source give for COc1cccc(C)c1NC(=O)O[C@H]1[C@H](OC(=O)Nc2ccc3c(c2)OCO3)[C@@H](OC(=O)Nc2ccc3c(c2)OCO3)[C@@H](OC)O[C@@H]1CO here?
The z-score was -0.315.

Which z-score does the source give for Cc1ccccc1C(O)C1C=CC2C(=O)NC(=O)C2N1Nc1ccccn1 (configuration not stated) here?
The z-score was -1.02.

With CCCCC(=C=CC[C@H](O)c1ccc(OCCO)cc1)CCO as the molecule, how does the z-score read?
Its z-score is 0.533.

With CC(c1ccccc1)C(O)C1C=CC2C(=O)N(C)C(=O)C2N1Nc1ccccc1 (configuration not stated) as the molecule, how does the z-score read?
Its z-score is -0.183.

Which z-score does the source give for C=CCC(OC(C)=O)[C@@H]1[C@@H](N(Cc2ccc(-c3cccc(C(F)(F)F)c3)o2)C(=O)Cc2ccc(OC)cc2)c2cc(OCCCO)ccc2N1C(=O)c1ccc(-c2ccccc2)cc1 (some centres not stated) here?
Its z-score is -1.71.

With Cc1ccc(S[C@]2(C(=O)NC(C)C)CC(=O)N(Cc3cc(C(F)(F)F)cc(C(F)(F)F)c3)[C@@H]2c2ccc(CO)cc2)cc1 as the molecule, how does the z-score read?
Its z-score is 0.271.

With CCOC(=O)C[C@H]1[C@H](OC(=O)c2cc3ccccc3oc2=O)[C@@H](NC(=O)CC(C)C)c2cc(OCCCO)ccc2N1C(=O)c1ccc2ccccc2n1 as the molecule, how does the z-score read?
The z-score was -0.103.

With COc1ccc(CCNC(=O)[C@@]2(c3ccc([N+](=O)[O-])cc3)CC(=O)N(C3CCCCC3)[C@@H]2c2ccc(CO)cc2)cc1 as the molecule, how does the z-score read?
Its z-score is 1.28.

For C[C@@H]1NC(=O)[C@@H](Cc2ccccc2)NC(=O)[C@@]23C(=O)N[C@@H](Cc4ccccc4)C2[C@H](C)[C@@]2(C)O[C@H]2C3/C=C/C/C=C\CNC1=O (some centres not stated), which z-score is on record?
The z-score was -0.879.

Which z-score does the source give for CCC1=C2CN(Cc3ccccc3)[C@@H](C(=O)Cc3ccccc3)C2C=CCC1 (some centres not stated) here?
Its z-score is 0.822.

Which z-score does the source give for N#Cc1ccc(NN2C(C(O)c3ccc(Br)cc3)C=CC3C(=O)N(c4ccccc4)C(=O)C32)cc1 (configuration not stated) here?
Its z-score is -0.421.

With OCCCC1=CC(c2ccc(CN3CCCC3)cc2)N(Cc2cc3c(cc2Br)OCO3)CC1 (configuration not stated) as the molecule, how does the z-score read?
Its z-score is 0.731.

With O=C(O)[C@@H]1C[C@@H]2C(=O)N3CCC[C@H]3C(=O)N2[C@@H]1c1ccc(O)cc1 as the molecule, how does the z-score read?
Its z-score is -0.609.

For CC(C)[Si]1(C(C)C)OCc2cc(-c3ccc(-c4ccc(Cl)c(Cl)c4)o3)nc(-c3ccccc3)c21, which z-score is on record?
Its z-score is 0.793.

Which z-score does the source give for COc1ccc([Si](C)(C)[C@@H]2[C@@H](CCO)O[C@]3(C(=O)N(Cc4ccccc4)c4ccc(N5C(=O)c6cccc7cccc5c67)cc43)[C@H]2C)cc1 here?
Its z-score is -0.149.

With C=C[C@H](C)[C@H](OC(=O)Nc1ccc(SC)cc1)c1ccc(OCCO)cc1 as the molecule, how does the z-score read?
Its z-score is -1.48.

Which z-score does the source give for CCOC(=O)C[C@H]1[C@H](OC(=O)c2cc3ccccc3oc2=O)[C@@H](NC(=O)c2ccc3ccccc3n2)c2cc(OCCCO)ccc2N1C(=O)Cc1ccc(OC)cc1 here?
Its z-score is 0.711.
